Results as given in PubChem BioAssay AID1851 (National Center for Advancing Translational Sciences (NCATS), 2009).
The campaign covered roughly 16,000 compounds. About 5,800 (36%) were called active. Inconclusive results (about 23%) are left out. The list shows a part of the results. Values without a mark were called inactive. Calls follow the shape of the dose curve; as a rule, active = well fitted curve in the direction sought with a large enough effect; inconclusive = small, poorly fitted or top-dose-only effect, or effect the other way; inactive = no such curve, though single readings can be large or run the other way.

Biological target: Cytochrome P450 2C19 (Homo sapiens) (UniProt P33261)
Assay: Cytochrome panel assay with activity outcomes
Conditions: recombinant CYP, pro-luciferin dealkylation, luminescence, p450-cyp2c19; series mostly up to 57.1 µM; activity, negative = inhibition: at the top concentration
% is scaled to controls: 0 for no effect and ±100 for the full control effect.

Chain of Cytochrome P450 2C19 (Homo sapiens) (P33261 whole entry, looked up): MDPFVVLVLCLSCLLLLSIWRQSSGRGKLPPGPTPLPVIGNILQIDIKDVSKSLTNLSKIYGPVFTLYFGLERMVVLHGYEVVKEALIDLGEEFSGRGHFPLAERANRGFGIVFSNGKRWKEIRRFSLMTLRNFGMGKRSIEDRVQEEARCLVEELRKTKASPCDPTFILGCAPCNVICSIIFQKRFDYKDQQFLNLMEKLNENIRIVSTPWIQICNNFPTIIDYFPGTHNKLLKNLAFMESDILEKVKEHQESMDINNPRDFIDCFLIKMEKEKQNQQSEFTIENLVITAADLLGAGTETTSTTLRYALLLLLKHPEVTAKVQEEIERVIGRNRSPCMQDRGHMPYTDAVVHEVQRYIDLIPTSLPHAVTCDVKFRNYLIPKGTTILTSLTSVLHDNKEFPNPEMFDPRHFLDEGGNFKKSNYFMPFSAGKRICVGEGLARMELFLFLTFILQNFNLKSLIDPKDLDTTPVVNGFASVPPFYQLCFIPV

SMILES	activity, negative = inhibition	AC50
COc1ccc(NC(=O)N2CCC3(CC2)CCN(C(=O)c2ccco2)CC3)cc1	-11%	–
S=C(Nc1cccc(Cl)c1)NC1CCCCC1	–	7.08 µM (active)
Cc1cc2ccc(OC(=O)c3ccc(N=C(N)N)cc3)cc2oc1=O	13.8% [at 11.4 µM]	–
Cc1cnc(CNc2ncnc3ccc(-c4cccc(C#N)c4)cc23)cn1	-9.68%	–
CCCn1nnnc1-c1cc(Cl)cc(Cl)c1	-63.7%	–
CCC(CC)C(=O)Nc1cccc(/C(C)=N/NC(=O)c2c(Br)cnn2C)c1	12.7%	–
Cc1ccc(SCc2ccc(C(=O)NCc3ccncc3)cc2)cc1	–	0.355 µM (active)
O=C(O)/C=C\C(=O)Nc1ccc2c(c1)C(=O)c1cc(F)ccc1-2	28.8% [at 11.4 µM]	–
CN1CCN(c2ccnc(-c3ccc(N(C)C)cc3)n2)CC1	-40.7%	–
O=C(O)CC12C[C@H]3C[C@@H](CC(O)(C3)C1)C2	7.05% [at 11.4 µM]	–
CC(C)NC(=O)CC(=O)N/N=C/c1ccc(F)cc1	23%	–
COc1cc(/C=C2\SC(=S)N(Nc3ccccc3)C2=O)cc(OC)c1OC	–	11.2 µM (active)
CCOC(=O)c1ccc(S(=O)(=O)Nc2ccc3cn[nH]c3c2)cc1	–	3.16 µM (active)
Cc1ccc(NC(=S)N2CCN(C(=O)C3CCCO3)CC2)c(C)c1 (stereo not drawn)	-24.4%	–
O[C@@H](C1=C/C(=C\c2ccncc2)c2ccccc21)c1ccncc1	–	0.158 µM (active)
C/C(=N\NC(=S)Nc1ccc(F)cc1)C1CC1	–	0.562 µM (active)
CC1(C)CC(=O)C(C=NCCN2CCN(C(=S)Nc3ccc(F)cc3)CC2)=C(O)C1	–	10 µM (active)
CC[C@H](C)C(=O)O[C@H]1CCC=C2C=C[C@H](C)[C@H](CC[C@@H]3C[C@H](O)CC(=O)O3)[C@H]21	4.99%	–
CCOC(=O)c1cnc2ccc(C)cc2c1Sc1ccccc1C(=O)OC	–	1.26 µM (active)
C[C@@H](C(=O)NCCc1c[nH]c2ccccc12)[C@@H]1C[C@@]1(C)[C@@H](NC(=O)OCc1ccccc1)c1ccccc1	–	0.794 µM (active)

SMILES	activity, negative = inhibition	AC50
CC(C)N(CCNC(=O)C1CCC(=O)N1Cc1ccc(F)cc1)Cc1ccccc1 (stereo not drawn)	–	2.82 µM (active)
O=C(O)[C@@H]1CCCN1Cc1cc2ccccc2c2ccccc12	31.6% [at 11.4 µM]	–
COCCn1c(=O)c(-c2ccc(Cl)cc2)nc2cnc(N3CCOCC3)nc21	-5.7%	–
CC(C)c1ccc(/C=N/NC(=O)CN(c2cccc(Cl)c2Cl)S(C)(=O)=O)cc1	–	15.8 µM (active)
OC[C@@H]1O[C@@H](n2cnc3c(NC4CCCC4)ncnc32)[C@H](O)[C@H]1O	-13.1%	–
COc1ccc2c(C=Nc3c(C)n(C)n(-c4ccccc4)c3=O)c(O)n(Cc3ccco3)c(=O)c2c1	–	10 µM (active)
Cc1nn(Cc2ccc(Cl)cc2)c(C)c1NC(=O)Cn1nc([N+](=O)[O-])c(Cl)c1C	25.1%	–
CCOc1ccc(OCCOc2ncnc3ccccc23)cc1	–	10 µM (active)
CCn1nc(C(=O)Nc2ccccc2C)c(Cl)c1Cl	-24.3%	–
CCN[C@@H]1C[C@H](C)S(=O)(=O)c2sc(S(N)(=O)=O)cc21	-20.6% [at 25.6 µM]	–
CC(=O)N1CCC2(CCCN(C(c3ccccc3)c3ccccc3)C2)CC1	–	15.8 µM (active)
C#CCCCO/N=C1/C[C@@H](O)[C@@H](O)[C@@H]2[C@@H]3C(=O)N(C[C@@H]4CCCO4)C(=O)[C@H]3CC[C@H]12	-15.3% [at 11.4 µM]	–
CSc1cc(C)nc(NC(C)=O)n1	–	7.94 µM (active)
CCN(CC)CCCNC(=O)CC1Sc2ccccc2NC1=O (stereo not drawn)	-24.2%	–
c1ccc(C(c2ccccc2)N2CCC3(CCNCC3)CC2)cc1	–	3.98 µM (active)
Cc1cc([N+](=O)[O-])nn1Cc1ccccc1F	–	11.2 µM (active)
CC1=C(C(=O)N2CCCCCC2)C2(CCC(C)CC2)OC1=O (stereo not drawn)	–	10 µM (active)
Nc1nc(SCc2ccccc2)c2ncn(Cc3ccccc3)c2n1	–	2.51 µM (active)
Cc1noc(NS(=O)(=O)c2ccc(NC(=O)c3ccc(Br)o3)cc2)c1C	-25.5%	–
COC(=O)CSC1=C(C#N)C(c2cccc(F)c2)CC(=O)N1 (stereo not drawn)	–	11.2 µM (active)

SMILES	activity, negative = inhibition	AC50
c1ccc(CNc2ccnc(-c3ccc4c(c3)OCO4)n2)cc1	–	2 µM (active)
COc1cccc(-c2nc(NCc3cccs3)c3ccccc3n2)c1	–	3.16 µM (active)
CCCC(=O)Nc1nc(-c2ccc3c(c2)CCN3S(C)(=O)=O)cs1	-24.4%	–
COCCNc1nc(-c2ccc(C(=O)N(C)C)cc2)nc2ccccc12	-11.3%	–
Cc1ccc(S(=O)(=O)/C=C\C#N)cc1	–	5.01 µM (active)
COc1ccc(Cc2nnc(NC(=O)c3cccc([N+](=O)[O-])c3C)s2)cc1	10.2%	–
Cc1ccccc1-c1nc(-c2ccc(NC(=O)c3cccs3)cc2)no1	–	2.82 µM (active)
CO[C@H]1COC(=O)C/C=C\[C@H](C)COC(=O)[C@@H](OCc2ccccc2)/C=C\[C@@H]1C	-37% [at 11.4 µM]	–
CCOC(=O)C1CCCN(C/C=C/c2ccccc2[N+](=O)[O-])C1 (stereo not drawn)	–	3.98 µM (active)
CC(C)CSC[C@@H]1O[C@H](n2cnc3c(N)nccc32)[C@H](O)[C@@H]1O	39.2% [at 11.4 µM]	–
CCn1c(=O)[nH]c2cc(Cl)c(Cl)cc21	-23.1%	–
CCSc1nnc(NC(=O)CSc2nc3c(cc2C#N)CCCC3)s1	–	2.82 µM (active)
Cn1c(=O)c(-c2ccc(Cl)cc2)nc2cnc(OCc3ccccc3)nc21	12.8%	–
CCC1OC23CCCCC2C(C#N)(C(=N)O3)C1(C#N)C#N (stereo not drawn)	–	17.8 µM (active)
CC(=O)OC[C@@H]1O[C@H](CCO/N=C(\C)CCN2CCc3nc(-c4ccccc4)c(-c4ccccc4)cc3C2)C=C[C@@H]1OC(C)=O	-28.2% [at 11.4 µM]	–
Cc1n[nH]c(=O)nc1NCc1ccccc1Cl	–	28.2 µM (active)
Cc1cc(NC(=O)Nc2ccc(N(C)C)cc2)c2cc(F)cc(F)c2n1	–	15.8 µM (active)
COc1ccc(OC)c(Nc2nc(-c3cccc([N+](=O)[O-])c3)nc3ccccc23)c1	-18%	–
